# Assay outcomes deposited in PubChem by National Center for Advancing Translational Sciences (NCATS).
# TSG101-PTAP inh: blocks PTAP/TSG101 interaction to inhibit HIV-1 budding | Q99816 | 340,000 tested, under 10 active | Potency, µM (top dose mostly 115 µM), actives largely listed as inhibitors | Fluorescence polarization, FITC-PTAP peptide / Tsg101 binding; active = well fitted inhibition curve with a large enough effect in the main read-out, with a control signal flat, not every such curve was filed as active; inconclusive = small, poorly fitted or top-dose-only effect, or effect the other way, or a change in a side signal; inactive = no such curve, though single readings can be large or run the other way
# Target sequence (Q99816 whole entry, looked up): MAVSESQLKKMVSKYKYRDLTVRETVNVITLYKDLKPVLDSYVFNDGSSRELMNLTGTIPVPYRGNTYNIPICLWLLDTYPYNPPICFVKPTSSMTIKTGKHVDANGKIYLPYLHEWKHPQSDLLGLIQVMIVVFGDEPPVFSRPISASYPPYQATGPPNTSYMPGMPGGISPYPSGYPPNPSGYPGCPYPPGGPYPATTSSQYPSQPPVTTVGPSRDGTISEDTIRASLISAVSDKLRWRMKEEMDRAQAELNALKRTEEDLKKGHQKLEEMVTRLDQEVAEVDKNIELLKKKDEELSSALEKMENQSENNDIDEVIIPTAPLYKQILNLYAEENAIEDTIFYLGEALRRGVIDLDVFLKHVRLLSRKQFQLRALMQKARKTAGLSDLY
#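 Compounds were pin-transferred onto Tsg101 binding domain (10 uM final) in HEPES pH 7.5 buffer, then FITC-PTAP peptide was added at 50 nM final. After 20 min at RT, polarization reported peptide displacement across a qHTS concentration series.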
# VDR inh: inhibitors of human vitamin D receptor; P11473; VDR-SRC2-3 peptide fluorescence polarization, 2 h; Potency, µM, usual class: inhibitors; hit rate 0.93% among 400,000
#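 FP read-out; VDR + SRC2-3 coactivator peptide; 23 nl compound by pintool; 2 h RT incubation; reagents held at 4 deg C, protected from light.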
# PLK1 PBD inh: blocks phosphopeptide binding to human PLK1 polo-box domain; Potency, µM, hits mostly inhibitors; Plk1 PBD binding of FITC phosphopeptide, fluorescence polarization; hit rate 2.8% among 360,000; also: series mostly up to about 57 µM; nearly all actives have a fitted effect of over 65% in size
# uPA surface inh: cell surface uPA generation inhibition; hit rate 0.31% among 330,000; cell surface uPA generation assay, qHTS; Potency, µM (titrated, usually from 38.3 µM), usual class: inhibitors; active = well fitted inhibition curve with a large enough effect; inconclusive = small, poorly fitted or top-dose-only effect; inactive = no such curve, though single readings can be large or run the other way; tested in mouse RAW 264.7 cells; also: nearly all actives have a fitted effect of over 55% in size
# TSHR antag: antagonists of human thyroid stimulating hormone receptor; P16473; TSHR-expressing cells, TSH-stimulated cAMP HTRF, 2 h; hits give low values; activity change, negative = inhibition, % at 11.5 µM; hit rate 0.2% among 330,000; AID 504810;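 active = activity change below a set negative limit, meaning inhibition stronger than a set level, cut at about -70% in these data; inconclusive = activity change between two set negative limits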
#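 Competitive HTRF cAMP read-out (cryptate anti-cAMP antibody, cAMP-d2; 30 min, room temperature) in freshly harvested TSHR cells. Compounds added before TSH at EC80 (4nM final), followed by 2 hours' incubation at 37 deg C.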
# TbPYK inh: confirmation of Trypanosoma brucei pyruvate kinase inhibitors; shares compounds with PLK1 PBD inh; Potency, µM (titrated, usually from 76.9 µM), actives largely listed as inhibitors; recombinant TbPYK, Kinase-Glo ATP luminescence; hit rate 67% among 890; also: nearly all actives have a fitted effect of over 70% in size
# TbPYK ADP-Glo: inhibits T. brucei pyruvate kinase in orthogonal ADP-Glo assay | shares compounds with PLK1 PBD inh | recombinant TbPYK, ADP-Glo luminescence, 60 min | Potency, µM (titrated, usually from 76.9 µM), hits mostly inhibitors | hit rate 62% among 890 | AID 720584; also: nearly all actives have a fitted effect of over 75% in size
# A number is an active result; i = inactive; ? = inconclusive; nt = not tested or not shown. A selection: hits, their analogues and other compounds. The true share with any hit is near 3.1%. Unless noted, calls follow the shape of the dose curve; as a rule, active = well fitted curve in the direction sought with a large enough effect; inconclusive = small, poorly fitted or top-dose-only effect, or another doubt; inactive = no such curve, though single readings can be large; an effect the other way counts as inactive or inconclusive.
SMILES,TSG101-PTAP inh,VDR inh,PLK1 PBD inh,uPA surface inh,TSHR antag,TbPYK inh,TbPYK ADP-Glo
O=C(CN1CCN(c2ccc(O)cc2)CC1)Nc1ccc2c(c1)OCCO2,i,i,i,i,i,22µM,32µM
N#CCCn1c(=O)c(-c2ccc(Cl)cc2)nc2cnc(Oc3ccccc3)nc21,nt,i,nt,nt,nt,nt,nt
CCC1CN(C(=O)N2CCC(C(=O)NCCOC)CC2)c2ccccc2O1 (centres undefined),nt,i,nt,nt,nt,nt,nt
S=C(NCCCN1CCOCC1)Nc1ccc(Nc2ccccc2)cc1,i,i,?,i,i,nt,nt
O=C(NCc1cccc(Cl)c1)NCc1noc2ccccc12,nt,i,nt,nt,nt,nt,nt
CCn1c(=O)cc(C(F)(F)F)[nH]c1=S,i,i,i,i,i,?,35µM
FC(F)(F)Oc1ccc(Nc2nc(N3CCOCC3)nc(N3CCOCC3)n2)cc1,i,?,4.7µM,i,i,i,i
CN(C)c1ncc(S(=O)(=O)c2ccccc2)c(=O)[nH]1,i,i,i,i,i,nt,nt
CC(C)c1ccc(NC(=S)Nc2ccc3cn[nH]c3c2)cc1,i,i,i,i,i,nt,nt
O=c1[nH]c(=O)n(C2CC(O)C(CO)O2)cc1Br (centres undefined),i,i,i,i,nt,13µM,28µM
COc1ccc2c(-c3ccccc3)cc(=S)[nH]c2c1,i,?,?,i,i,nt,nt
C[C@]12CCC3c4ccc(O)cc4CCC3C1CCC2OC(=O)CCC1CCCC1 (some centres undefined),nt,i,nt,nt,nt,nt,nt
NC(=O)CN1C(=O)/C(=c2\sc3nc(=O)c(Cc4ccccc4)nn3c2=O)c2ccccc21,i,?,6µM,i,i,28µM,16µM
CCOC(=O)/C(C#N)=C/c1cccn1-c1ccc(Cl)cc1,i,i,i,i,i,nt,nt
COc1ccc(C(C(=O)Nc2ccc3c(c2)OCCO3)n2c(=O)c(-c3ccco3)nc3ccccc32)cc1 (centres undefined),nt,nt,i,nt,nt,nt,nt
Cc1cc(-c2cc(-c3ccc(Cl)cc3)nc(N)c2C#N)co1,i,?,21µM,i,i,i,40µM
Cc1cc(C)c2c(c1)-c1c(ssc1=S)C(C)(C)N2C(=O)CSc1nncn1C,i,?,i,i,i,14µM,16µM
COc1ccc(OC)c(-n2c(=S)[nH]c3c(sc(=S)n3-c3ccccc3)c2=O)c1,i,i,i,i,i,16µM,16µM
CN(C)c1ccc(C(c2ccc(N(C)C)cc2)C(O)c2ccccc2)cc1 (centres undefined),i,i,i,i,nt,2.8µM,?
CCOc1ccc(-n2c(SCc3ccc([N+](=O)[O-])cc3)nnc2-c2ccccc2)cc1,i,i,i,i,i,11µM,8.9µM
CCN(CC(=O)Nc1ccc(NC(C)=O)cc1)C(=O)CN1C(=O)C2CCCCC2C1=O (centres undefined),i,i,i,i,i,nt,nt
CC(C)c1ccc(Nc2c([N+](=O)[O-])c(=O)n(C)c3ccccc23)cc1,i,i,i,i,i,nt,nt
Cc1ccc(N2C(=O)CSC23C(=O)N(CC(=O)NCCc2ccccc2)c2ccccc23)cc1C (centres undefined),nt,i,nt,nt,nt,nt,nt
CC1(C)CC(=O)C(C(C2=C(O)CC(C)(C)CC2=O)c2ccco2)C(=O)C1 (centres undefined),i,?,5.3µM,i,i,13µM,?
O=C(NCc1ccc2c(c1)OCO2)c1ccccc1Cl,i,i,i,i,nt,nt,nt
SMILES,TSG101-PTAP inh,VDR inh,PLK1 PBD inh,uPA surface inh,TSHR antag,TbPYK inh,TbPYK ADP-Glo
COc1ccc(S(=O)(=O)N2CCN(CC(=O)c3ccc(O)c(O)c3)CC2)cc1,i,i,i,i,i,?,?
CN1CCN(c2nc(-c3ccc(Cl)s3)cs2)CC1,i,i,19µM,i,i,?,16µM
Cc1ccc(S(=O)c2ccc([N+](=O)[O-])c3nonc23)cc1 (centres undefined),nt,nt,1.5µM,nt,nt,i,11µM
C=C1c2cccc(C(F)(F)F)c2O[C@H](C(=O)OCC)[C@@H]1CCCCCC,nt,i,nt,nt,nt,nt,nt
COCC(C)n1c(COc2ccccc2F)nnc1SCC(=O)Nc1oc(C)c2c(C)n[nH]c(=O)c12 (centres undefined),i,i,i,i,i,20µM,18µM
CCOc1ccc(NC(=O)c2cn(-c3ccc(OCC)cc3)c(=O)c3cc(OC)c(OC)cc23)cc1,i,i,i,i,i,nt,nt
Cc1nc2ccc(S(=O)(=O)N(CC(=O)Nc3ccc(Cl)cc3)Cc3ccccc3)cc2s1,nt,i,nt,nt,nt,nt,nt
Oc1ccc(C23CC4CC(CC(C4)C2)C3)cc1O,i,i,i,?,i,20µM,20µM
Cc1ccc(C(=O)OC[C@H]2O[C@H](Cl)C[C@@H]2OC(=O)c2ccc(C)cc2)cc1,nt,i,nt,nt,nt,nt,nt
Cc1ccc(-n2c(=O)c3ccc(C(=O)NCc4ccccc4Cl)cc3n(Cc3ccccc3F)c2=O)cc1,nt,i,nt,nt,nt,nt,nt
CCOc1cc(/C=C2\SC(=N)N(c3nccs3)C2=O)ccc1OCCN1CCOCC1,i,i,i,i,i,?,?
CN(C)c1ccc(C(c2nnnn2C(C)(C)C)N2CCc3ccccc3C2)cc1 (centres undefined),nt,nt,nt,nt,i,nt,nt
Nc1nc2ccc(Br)cc2o1,i,i,i,i,nt,nt,nt
CCn1c(C(=O)NCc2cccnc2)cc2sc(Cl)cc21,i,i,i,nt,i,?,?
O=C1/C(=C\c2ccc(O)cc2)SC(=S)N1/N=C/c1ccc(O)cc1,i,i,i,i,i,nt,nt
Cc1nc(SCC(=O)c2cccc([N+](=O)[O-])c2)n[nH]1,i,25µM,?,i,i,?,?
C[C@H]1CN([C@@H](C)CO)C(=O)CCCn2nncc2CO[C@@H]1CN(C)C(=O)Cc1ccccc1,nt,nt,i,nt,nt,nt,nt
Cc1ccc(Cl)cc1N1CCN(CCCNC(=O)C2COc3ccccc3C2)CC1 (centres undefined),nt,i,nt,nt,nt,nt,nt
COc1cc(N2C(=O)C=CC2=O)ccc1N1C(=O)C=CC1=O,i,?,2.4µM,i,nt,1.1µM,1.8µM
COc1cc(NC(=O)c2nn(-c3ccc(F)cc3)c(=O)n(C)c2=O)cc(OC)c1OC,nt,i,nt,nt,nt,nt,nt
CCN1C(=O)/C(=C/C=C2\C=CN(CC)c3ccccc32)SC1=S,i,i,i,i,i,22µM,?
Cc1nc(SCc2ccc(O)c([N+](=O)[O-])c2)c([N+](=O)[O-])[nH]1,i,?,i,i,i,?,13µM
COc1ccc(OC)c(NC(=O)c2ccccc2N(Cc2ccccc2)S(C)(=O)=O)c1,i,i,i,i,i,8.9µM,14µM
C=C1C(=O)O[C@H]2C[C@H]1[C@@H](OC(C)=O)C/C(C)=C/CC/C(C)=C\CC[C@]2(C)O,i,?,i,?,nt,nt,nt
COc1ccc(S(=O)(=O)N2CCCC(C(=O)Nc3cccnc3)C2)cc1Cl (centres undefined),i,i,2.7µM,i,i,i,i
CC1CCCN(C(=O)c2nn(C)c3c2CSc2ccccc2-3)C1 (centres undefined),i,i,?,i,i,7.9µM,10µM
